Holding throughout (test): qHTS profiling for inhibitors of Plasmodium falciparum proliferation (AID 504749); note: nearly all actives have a fitted effect of over 60% in size
What all share (conditions): P. falciparum in erythrocytes, SYBR Green DNA, 72 h; series mostly up to 28.7 µM

Assay [1] relates to CP256. Summed up: (§1)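 Readout was DNA-dye fluorescence from lysed cultures, ex 485/em 535 nm. Parasitized red cells had grown 72 h with compound; data scaled between 0.29 uM artemisinin and DMSO wells and corrected using vehicle-only plates.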
Assay [2] concerns CP260. An outline of the steps:
as §1

Assay [3] deals with CP262. An outline of the steps: as §1
In assay [4] the test system is CP265. Summed up: as §1
Assay [5] concerns CP266. Summed up:
as §1

Assay [6] has as its system CP268. Summed up:
as §1

Assay [7] concerns CP269. Summed up:
as §1

For assay [8], the system named is CP286. Summed up:
as §1

Assay [9] deals with CP291. An outline of the steps: as §1
For assay [10], the system named is CP297. An outline of the steps:
as §1

Inconclusive results are not listed. Calls of active or inactive are those of the source. Calls come from the whole dose curve; as a rule, active = well fitted inhibition curve with a large enough effect; inconclusive = small, poorly fitted or top-dose-only effect; inactive = flat fitted curve, though single readings scatter.
Potency is the fitted concentration of half-maximal effect.

Take `CN1CCC(OC(=O)C(Oc2ccc(Cl)cc2)Oc2ccc(Cl)cc2)CC1`: the Potency entry in assay [1], in [2], in [3], in [4], in [5] and in [6] was “inactive” throughout. In addition, the Potency entry in [7], in [8], in [9] and in assay [10] was “inactive” each time.
With `Cc1c(Cl)cccc1Nc1ncccc1C(=O)O`, the Potency entry in assay [1], in [2], in [3], in [4], in assay [5] and in assay [6] was “inactive” each time. Further, the Potency result in [7], in assay [8], in assay [9] and in assay [10] was “inactive” each time.
In the case of `[O]=[Bi][O]C(=O)[O][Bi]=[O]`, the Potency result in assay [1], in assay [2], in assay [3], in assay [4], in assay [5] and in [6] was “inactive” in each case. In addition, the Potency result in assay [7], in assay [8], in assay [9] and in [10] was “inactive” throughout.
Regarding `O=C(O)CCC/C=C\C[C@@H]1[C@@H](/C=C/[C@@H](O)COc2cccc(C(F)(F)F)c2)[C@H](O)C[C@@H]1O`, the Potency result in [1], in [2], in [3], in assay [4], in assay [5] and in [6] was “inactive” in each case. Also, the Potency result in [7], in assay [8], in assay [9] and in assay [10] was “inactive” in each case.
Regarding `Cc1ncc(C[n+]2csc(CCOP(=O)(O)OP(=O)(O)O)c2C)c(N)n1`, the Potency entry in assay [1], in assay [2], in assay [3], in assay [4], in [5] and in assay [6] was “inactive” each time. In addition, the Potency entry in [7], in assay [8], in assay [9] and in assay [10] was “inactive” each time.
In the case of `CNC(=O)OCc1cccc(COC(=O)NC)n1`, the Potency result in [1], in assay [2], in assay [3], in assay [4], in assay [5] and in assay [6] was “inactive” throughout. Further, the Potency result in assay [7], in assay [8], in assay [9] and in [10] was “inactive” each time.
In the case of `CC(CCc1ccc(O)cc1)NCC(O)c1ccc(O)cc1` (stereo not given), the Potency entry in [1], in assay [2], in assay [3], in [4], in assay [5] and in assay [6] was “inactive” throughout. The Potency entry in [7], in [8], in [9] and in [10] was “inactive” throughout.
As for `CCOc1ccc(S(=O)(=O)O)c2cccnc12`, the Potency result in assay [1], in assay [2], in assay [3], in assay [4], in assay [5] and in assay [6] was “inactive” in each case. For the same compound, the Potency entry in assay [7], in assay [8], in assay [9] and in assay [10] was “inactive” in each case.
For the compound `CCOc1ccc(NC(=S)Nc2ccc(OCC)cc2)cc1`, the Potency entry in [1], in assay [2], in assay [3], in assay [4], in assay [5] and in assay [6] was “inactive” in each case. Moreover, the Potency entry in assay [7], in assay [8], in [9] and in assay [10] was “inactive” each time.
On to `COc1cc(S(C)=O)ccc1-c1nc2ncccc2[nH]1` (stereo not given), for which the Potency result in assay [1], in [2], in assay [3], in assay [4], in assay [5] and in [6] was “inactive” each time. Further, the Potency entry in [7], in assay [8], in [9] and in assay [10] was “inactive” in each case.
In the case of `CN[C@@H]1[C@H](O[C@H]2[C@H](O[C@H]3[C@H](O)[C@@H](O)[C@H](N=C(N)N)[C@@H](O)[C@@H]3N=C(N)N)O[C@@H](C)[C@]2(O)C=O)O[C@@H](CO)[C@H](O)[C@H]1O`, the Potency result in assay [1], in assay [2], in [3], in [4], in assay [5] and in assay [6] was “inactive” throughout. For the same compound, the Potency entry in assay [7], in assay [8], in [9] and in [10] was “inactive” each time.
For `CCSc1ccc2c(c1)N(CCCN1CCN(C)CC1)c1ccccc1S2`, the Potency entry in [1], in assay [2], in assay [3], in [4], in [5] and in [6] was “inactive” in each case. The Potency result in assay [7], in [8], in assay [9] and in [10] was “inactive” in each case.
On to `OCl`, for which the Potency result in assay [1], in assay [2], in assay [3], in assay [4], in assay [5] and in [6] was “inactive” each time. Moreover, the Potency entry in assay [7], in assay [8], in [9] and in assay [10] was “inactive” throughout.
Consider `CC(C)(COP(=O)(O)OP(=O)(O)OC[C@H]1O[C@@H](n2cnc3c(N)ncnc32)[C@H](O)[C@@H]1OP(=O)(O)O)C(O)C(=O)NCCC(=O)NCCS` (stereo not given in full), for which the Potency result in [1], in [2], in assay [3], in assay [4], in [5] and in [6] was “inactive” in each case. Also, the Potency entry in [7], in assay [8], in [9] and in [10] was “inactive” throughout.
Consider `C/C=C/C=C/C(=O)O`, for which the Potency entry in [1], in assay [2], in [3], in assay [4], in [5] and in assay [6] was “inactive” each time. In addition, the Potency result in assay [7], in assay [8], in assay [9] and in assay [10] was “inactive” throughout.
As for `C[C@H]1O[C@@H](O[C@H]2[C@@H](O)C[C@H](O[C@H]3[C@@H](O)C[C@H](O[C@H]4CC[C@@]5(C)[C@H](CC[C@@H]6[C@@H]5C[C@@H](O)[C@]5(C)[C@@H](C7=CC(=O)OC7)CC[C@]65O)C4)O[C@@H]3C)O[C@@H]2C)C[C@H](O)[C@@H]1O`, the Potency entry in assay [1], in assay [2], in assay [3], in assay [4], in assay [5] and in assay [6] was “inactive” in each case. Further, the Potency result in assay [7], in assay [8], in assay [9] and in assay [10] was “inactive” throughout.
In the case of `C[C@]12CC[C@@H]3c4ccc(OC(=O)c5ccccc5)cc4CC[C@H]3[C@@H]1CC[C@@H]2O`, the Potency entry in assay [1], in [3], in [4], in assay [5], in [6] and in assay [7] was “inactive” in each case. The Potency entry in assay [9] and in assay [10] was “inactive” in each case. In addition, the Potency in assay [2] is 5.01 µM (active); in assay [8] it was 12.6 µM (active).
Turning to `CC1CC(O)CC(C)(C)C1` (stereo not given), the Potency result in assay [1], in [2], in assay [3], in assay [4], in assay [5] and in assay [6] was “inactive” in each case. The Potency entry in assay [7], in assay [8], in assay [9] and in [10] was “inactive” in each case.
With `Cc1ccc(C(C)(C)c2ccc(C)cc2)cc1`, the Potency result in assay [1], in [2], in assay [3], in assay [4], in [5] and in [6] was “inactive” each time. Besides, the Potency result in assay [7], in assay [8], in [9] and in assay [10] was “inactive” throughout.
With `Nc1nc(=O)n([C@@H]2CS[C@H](CO)O2)cc1F`, the Potency result in [1], in assay [2], in [3], in assay [4], in [5] and in assay [6] was “inactive” in each case. In addition, the Potency result in assay [7], in assay [8], in [9] and in [10] was “inactive” in each case.
For `NCC[C@H](O)C(=O)N[C@@H]1C[C@H](N)[C@@H](O[C@H]2O[C@H](CN)[C@@H](O)[C@H](O)[C@H]2O)[C@H](O)[C@H]1O[C@H]1O[C@H](CO)[C@@H](O)[C@H](N)[C@H]1O`, the Potency result in assay [1], in [2], in [3], in assay [4], in assay [5] and in assay [6] was “inactive” each time. The Potency entry in [7], in [8], in [9] and in assay [10] was “inactive” each time.
In the case of `ClC(Cl)Cl`, the Potency entry in assay [1], in [2], in [3], in [4], in assay [5] and in assay [6] was “inactive” throughout. The Potency entry in [7], in assay [8], in assay [9] and in [10] was “inactive” in each case.
Turning to `CC(C)(C)CC(C)(C)c1cc(Cc2cc(C(C)(C)CC(C)(C)C)cc(-n3nc4ccccc4n3)c2O)c(O)c(-n2nc3ccccc3n2)c1`, the Potency entry in assay [1], in assay [2], in [3], in assay [4], in assay [5] and in assay [6] was “inactive” throughout. Moreover, the Potency entry in [7], in assay [8], in assay [9] and in [10] was “inactive” in each case.
For the compound `CCC(C)[C@@H](N)C(=O)O` (stereo not given in full), the Potency result in assay [1], in assay [2], in assay [3], in assay [4], in assay [5] and in [6] was “inactive” in each case. Also, the Potency entry in [7], in [8], in assay [9] and in assay [10] was “inactive” in each case.
In the case of `CC/C=C\C/C=C\C/C=C\C/C=C\C/C=C\C/C=C\CCC(=O)O`, the Potency entry in [1], in [2], in assay [3], in assay [4], in assay [5] and in assay [6] was “inactive” in each case. Besides, the Potency result in assay [7], in [8], in assay [9] and in assay [10] was “inactive” each time.
`OC[C@H]1O[C@@H]2O[C@H]3[C@H](O)[C@@H](O)[C@@H](O[C@H]4[C@H](O)[C@@H](O)[C@@H](O[C@H]5[C@H](O)[C@@H](O)[C@@H](O[C@H]6[C@H](O)[C@@H](O)[C@@H](O[C@H]7[C@H](O)[C@@H](O)[C@@H](O[C@H]1[C@H](O)[C@H]2O)O[C@@H]7CO)O[C@@H]6CO)O[C@@H]5CO)O[C@@H]4CO)O[C@@H]3CO`: the Potency entry in assay [1], in [2], in assay [3], in assay [4], in assay [5] and in assay [6] was “inactive” each time. The Potency result in [7], in [8], in assay [9] and in assay [10] was “inactive” each time.
On to `CC1(C)S[C@@H]2[C@H](NC(=O)C3(N)CCCCC3)C(=O)N2[C@H]1C(=O)O`, for which the Potency result in [1], in assay [2], in assay [3], in assay [4], in assay [5] and in [6] was “inactive” each time. In addition, the Potency result in [7], in [8], in [9] and in [10] was “inactive” in each case.

The values above are taken from PubChem BioAssay (NCATS).
